Experimental data as given in PubChem BioAssay (NCATS).
Inconclusive results are not listed. Where a call stands in place of a potency, no number is given. Values without a mark were called inactive. Calls of active or inactive are those of the source. The call rests on the fitted dose curve.

Assay: Cytotoxicity counterscreen for inhibitors of SARS-CoV-2 cell entry (AID 1645845); further: nearly all actives have a fitted effect of over 50% in size
Details: cell viability (SARS-CoV-2 entry assay cells); series mostly up to 57.1 µM; activity change, negative = cytotoxicity: at the top concentration
From the text: Assay Provider: Wei Zheng, Ph.D.
National Center for Advancing Translational Sciences, National Institute of Health, Rockville, MD.
SARS-CoV-2 spike protein, within the viral envelope, mediates viral attachment and infection of host cells. The SARS-CoV-2 spike protein specifically binds to the host receptor ACE2 (Angiotensin-converting enzyme 2). This interaction promotes endocytosis of the viral particle, additional events lead to viral-host cell membrane fusion and release of the viral contents, allowing viral replication.
While SARS-CoV-2 requires BSL-3 facilities for live virus work, pseudo-typed partices (PP) that incorporate SARS-CoV-2 spike proteins without replication elements could facilitate studies on viral entry mechanisms in a BSL-2 setting. This PP cell entry assay could also enable screening of small molecule compound libraries in BSL-2 setting to identify inhibitors of SARS-CoV-2 cell entry. To eliminate false positive compounds, ATP content cytotoxicity assay was screened in the same cell line.
SEQUENCE No. (e.g., 1, 2, 3, etc.); […] (e.g., Cells, Incubation, Reagent, etc.); VALUE and DESCRIPTION.
1. Cells. Seed 1500 HEK293-ACE2 cells (Expi293F with stable expression of human ACE2) in 2 uL/well media (DMEM, 10% FBS, 1x L-glutamine, 1x Pen/Strep, 1 ug/ml puromycin) in white 1536-well assay plates (Greiner #782073).
2. Incubation. Incubate at 37 C with 5% CO2 overnight (~16 h).
3. Compounds. Dispense 23 nL/well compounds in DMSO via pin transfer.
4. Incubation. Incubate for 1 h at 37C 5% CO2.
5. Reagent. Dispense 2 uL/well of media (DMEM, 10% FBS, 1x L-glutamine, 1x Pen/Strep, 1 ug/ml puromycin).
6. Incubation. Incubate at for 48h at 37C 5% CO2
7. Reagent. Dispense 4 uL/well of ATPLite 1step luminescence assay reagent (PerkinElmer #6016739).
8. Incubation. Incubate for 15 min at room temperature.
9. Detection. Read luminescence signal (Viewlux plate reader, PerkinElmer). Data was normalized with wells containing cells as 100%, and wells without cells (media only control) as 0%.
Potency means the concentration at half of the fitted maximal effect.

Compound | activity change, negative = cytotoxicity | outcome | Potency
CCC(=O)c1ccc2c(c1)N(CCCN(C)C)c1ccccc1S2 | -28.1% | – | –
COc1ccnc2c1CCCCC2S(=O)c1nc2ccccc2[nH]1 (stereo not given) | – | inactive | –
C=CCOC(Cn1ccnc1)c1ccc(Cl)cc1Cl (stereo not given) | – | inactive | –
C/C(=C(\CCOP(=O)(O)O)SC(=O)c1ccccc1)N(C=O)Cc1cnc(C)nc1N | 0.654% [at 5.25 µM] | – | –
CC/C(=C(/CC)c1ccc(O)cc1)c1ccc(O)cc1 | – | – | inactive
Nc1c(CC(=O)O)cccc1C(=O)c1ccc(Br)cc1 | – | inactive | –
CCOC(=O)c1ncn2c1CN(C)C(=O)c1c(I)cccc1-2 | – | inactive | –
O=C1OC(c2ccc(O)cc2)(c2ccc(O)cc2)c2ccccc21 | – | inactive | –
FC(F)(F)C(F)(F)C(F)(F)C(F)(F)C(F)(F)C(F)(F)C(F)(F)C(F)(F)Br | -0.231% | – | –
CCN(CC)CCOCCOC(=O)C1(c2ccccc2)CCCC1 | – | inactive | –
C#CCN(C)Cc1ccccc1 | 3.01% | – | –
C[C@@H]1CCC[C@H](C)N1CCCC(O)(c1ccccc1)c1ccccn1 (stereo not given in full) | -2.73% | – | –
CN1CCCC(n2nc(Cc3ccc(Cl)cc3)c3ccccc3c2=O)CC1 (stereo not given) | – | inactive | –
Nc1ccccc1C(=O)OCC(O)CO (stereo not given) | -3.15% | – | –
CC(C)c1cc2c(cc1S(=O)(=O)O)[C@@]1(C)CCC[C@@](C)(C(=O)O)[C@@H]1CC2 | – | inactive | –
O=C1NCCN1CCN1CCC(c2cn(-c3ccc(F)cc3)c3ccc(Cl)cc23)CC1 | – | – | 28.2 µM (active)
NC(=O)C1(N2CCCCC2)CCN(CCCC(=O)c2ccc(F)cc2)CC1 | – | inactive | –
CN(C)CCN1C(=O)c2ccccc2N(C)c2ccccc21 | – | inactive | –
Cn1cc(C(=O)[C@@H]2CCc3nc[nH]c3C2)c2ccccc21 | – | inactive | –
FC(F)(F)C(Cl)Br (stereo not given) | – | inactive | –

Compound | activity change, negative = cytotoxicity | outcome | Potency
Cc1ccc2c(Cl)cc(Cl)c(O)c2n1 | 1.06% | – | –
CN(C)CCn1nnnc1SCC1=C(C(=O)O)N2C(=O)[C@@H](NC(=O)Cc3csc(N)n3)[C@H]2SC1 | -18% | – | –
CCc1oc2ccccc2c1C(=O)c1cc(Br)c(O)c(Br)c1 | – | inactive | –
CCOc1ccc(NC(C)=O)cc1 | 1.67% | – | –
Nc1ccc(S(=O)(=O)Nc2nccs2)cc1 | – | inactive | –
CCCCCOc1ccc(C2SC(=O)NC2=O)cc1OCC (stereo not given) | – | inactive | –
CNC(=O)c1cnn(-c2nc(N)c3ncn([C@@H]4O[C@H](CO)[C@@H](O)[C@H]4O)c3n2)c1 | – | inactive | –
COc1ccc(CCN(C)CCCC(C#N)(c2cc(OC)c(OC)c(OC)c2)C(C)C)cc1OC (stereo not given) | – | inactive | –
O=[N+]([O-])c1nccn1CO[C@@H](CO)[C@H](O)CO | – | inactive | –
CN1C2CCC(C)(C)C1CC(OC(=O)C(O)(c1cccs1)c1cccs1)C2 (stereo not given) | -6.31% | – | –
C[C@H]1C[C@H]2[C@@H]3CCC4=CC(=O)C=C[C@]4(C)[C@H]3C(=O)C[C@]2(C)[C@@]1(O)C(=O)CO | – | – | inactive
CC1(C)O[C@@H]2C[C@H]3[C@@H]4C[C@H](F)C5=CC(=O)CC[C@]5(C)[C@H]4[C@@H](O)C[C@]3(C)[C@]2(C(=O)CO)O1 | – | inactive | –
Nc1c(NC/C=C\COc2cc(CN3CCCCC3)ccn2)c(=O)c1=O | – | inactive [at 27.1 µM] | –
Cc1ccc(Nc2c(F)cccc2Cl)c(CC(=O)O)c1 | – | inactive | –
CC1(C)S[C@@H]2[C@H](N=CN3CCCCCC3)C(=O)N2[C@H]1C(=O)O | 0.277% | – | –
CCc1ccc(C(=O)C(C)CN2CCCCC2)cc1 (stereo not given) | – | inactive | –
CC(C(O)c1ccccc1)N(C)CCOC(c1ccccc1)c1ccccc1 (stereo not given) | -16.7% | – | –
CC(C(=O)O)c1ccc2c(c1)Cc1cccnc1O2 (stereo not given) | – | inactive | –
Cc1cc(C(C)(C)C)c(O)c(C)c1CC1=NCCN1 | – | – | inactive
CC(Cc1ccccc1)NCc1ccccc1Cl (stereo not given) | – | inactive | –
